# According to publication PMC7862700, “An all-to-all approach to the identification of sequence-specific readers for epigenetic DNA modifications on cytosine”:
# Legend:
# Assay in all cases: DAPPL (digital affinity profiling via proximity ligation, sequencing); 10 mM Tris-HCl pH 7.5, 50 mM NaCl, 1 mM DTT, 4% glycerol, room temperature, 30 min; GST-TFs on glutathione beads, 16-mer random dsDNA library, 0.1% formaldehyde crosslink after washing; high values mean tight binding
# FLI1 = molecular target: T1, FLI1 (Homo sapiens, UniProt Q01543 1-452); settings: protein: recombinant; tags: N-terminal GST; dsDNA, one strand shown
# T1 sequence: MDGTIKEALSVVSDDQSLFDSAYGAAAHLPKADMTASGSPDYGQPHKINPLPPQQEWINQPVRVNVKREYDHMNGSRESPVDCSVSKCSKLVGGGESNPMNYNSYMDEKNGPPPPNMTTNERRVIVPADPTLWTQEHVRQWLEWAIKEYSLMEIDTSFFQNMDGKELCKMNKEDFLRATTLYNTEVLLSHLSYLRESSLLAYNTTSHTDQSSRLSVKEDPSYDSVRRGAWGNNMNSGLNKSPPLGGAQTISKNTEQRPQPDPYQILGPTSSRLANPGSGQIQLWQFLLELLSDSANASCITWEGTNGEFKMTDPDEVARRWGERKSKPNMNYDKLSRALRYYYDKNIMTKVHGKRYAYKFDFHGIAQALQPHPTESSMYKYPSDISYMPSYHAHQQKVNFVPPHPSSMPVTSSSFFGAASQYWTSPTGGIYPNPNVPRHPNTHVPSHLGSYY
# Outline: (§1)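 Human transcription factors carrying a GST fusion were produced in yeast, bound to glutathione beads, tagged with DNA barcodes and pooled together with a tag-only sample. Each pool was held with 200 nmole of a random double-stranded 16-mer DNA library in Tris/NaCl/DTT/glycerol buffer for 30 min at room temperature, then washed, crosslinked in 0.1% formaldehyde, proximity-ligated with BsaI/T4 ligase (1 h, 37 °C), PCR-amplified and sequenced on an Illumina NextSeq500. Binding signal is the read frequency of each hexamer for a given factor divided by its frequency in the tag-only sample.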
# ELK1 = molecular target: T2, ELK1 (Homo sapiens, UniProt P19419 1-428); settings: protein: recombinant; tags: N-terminal GST; dsDNA, one strand shown
# T2 sequence: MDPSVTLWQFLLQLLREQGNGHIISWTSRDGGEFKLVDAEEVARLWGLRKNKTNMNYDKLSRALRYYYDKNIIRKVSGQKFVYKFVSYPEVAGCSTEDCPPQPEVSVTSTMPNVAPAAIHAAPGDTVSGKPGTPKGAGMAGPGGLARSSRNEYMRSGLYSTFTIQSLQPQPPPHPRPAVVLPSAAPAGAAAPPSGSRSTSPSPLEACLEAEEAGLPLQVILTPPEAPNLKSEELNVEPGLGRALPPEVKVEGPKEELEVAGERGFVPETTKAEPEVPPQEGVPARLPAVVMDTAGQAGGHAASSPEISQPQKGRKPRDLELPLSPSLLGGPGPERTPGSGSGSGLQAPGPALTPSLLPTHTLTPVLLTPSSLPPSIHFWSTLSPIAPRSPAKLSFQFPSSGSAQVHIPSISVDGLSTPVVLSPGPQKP
# Outline: as §1
# GABPA = molecular target: T3, GABPA (Homo sapiens, UniProt Q06546 1-454); settings: protein: recombinant; tags: N-terminal GST; dsDNA, one strand shown
# T3 sequence: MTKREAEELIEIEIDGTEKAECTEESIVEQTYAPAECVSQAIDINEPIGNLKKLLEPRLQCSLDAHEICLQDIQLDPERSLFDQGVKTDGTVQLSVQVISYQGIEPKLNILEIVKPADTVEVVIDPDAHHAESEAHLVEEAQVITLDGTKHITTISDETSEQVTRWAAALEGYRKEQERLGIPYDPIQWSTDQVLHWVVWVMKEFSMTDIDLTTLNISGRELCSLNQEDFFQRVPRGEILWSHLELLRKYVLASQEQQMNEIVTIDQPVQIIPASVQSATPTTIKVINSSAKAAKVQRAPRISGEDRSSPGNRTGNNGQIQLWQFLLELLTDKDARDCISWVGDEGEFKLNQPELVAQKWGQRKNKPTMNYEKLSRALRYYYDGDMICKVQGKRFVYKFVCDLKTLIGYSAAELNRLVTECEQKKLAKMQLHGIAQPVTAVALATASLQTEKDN
# Outline: as §1
# ERG = molecular target: T4, ERG (Homo sapiens, UniProt P11308 1-479); settings: protein: recombinant; tags: N-terminal GST; dsDNA, one strand shown
# T4 sequence: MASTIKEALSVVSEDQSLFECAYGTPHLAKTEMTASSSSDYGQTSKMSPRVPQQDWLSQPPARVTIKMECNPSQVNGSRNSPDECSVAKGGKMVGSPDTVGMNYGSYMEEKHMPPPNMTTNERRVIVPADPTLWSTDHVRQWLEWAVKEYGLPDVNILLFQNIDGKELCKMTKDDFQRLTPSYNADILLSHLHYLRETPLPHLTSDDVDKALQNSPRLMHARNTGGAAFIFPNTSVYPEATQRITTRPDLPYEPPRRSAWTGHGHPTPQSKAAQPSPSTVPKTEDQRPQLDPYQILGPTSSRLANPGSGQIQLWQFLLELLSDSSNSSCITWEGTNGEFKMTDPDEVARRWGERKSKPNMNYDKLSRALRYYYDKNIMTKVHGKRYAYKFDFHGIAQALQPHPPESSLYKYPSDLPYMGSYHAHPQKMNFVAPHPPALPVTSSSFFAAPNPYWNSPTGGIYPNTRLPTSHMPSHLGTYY
# Outline: as §1
# ELF1 = ELF1 (Homo sapiens, UniProt P32519 1-619); settings: protein: recombinant; tags: N-terminal GST; dsDNA, one strand shown
# Outline: as §1
# EHF = molecular target: T5, EHF (Homo sapiens, UniProt Q9NZC4 1-300); settings: protein: recombinant; tags: N-terminal GST; dsDNA, one strand shown
# T5 sequence: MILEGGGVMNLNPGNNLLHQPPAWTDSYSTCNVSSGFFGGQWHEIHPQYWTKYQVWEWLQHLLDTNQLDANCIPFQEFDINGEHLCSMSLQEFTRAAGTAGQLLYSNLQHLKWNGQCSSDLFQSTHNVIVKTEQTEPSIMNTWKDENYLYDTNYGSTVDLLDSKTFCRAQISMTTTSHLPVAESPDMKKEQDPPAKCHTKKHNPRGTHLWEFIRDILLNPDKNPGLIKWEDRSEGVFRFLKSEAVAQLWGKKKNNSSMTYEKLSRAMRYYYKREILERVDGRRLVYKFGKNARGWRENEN
# Outline: as §1
# SPI1 = SPI1 (Homo sapiens, UniProt P17947 1-270); settings: protein: recombinant; tags: N-terminal GST; dsDNA, one strand shown
# Outline: as §1
# SPIB = SPIB (Homo sapiens, UniProt Q01892 1-262); settings: protein: recombinant; tags: N-terminal GST; dsDNA, one strand shown
# Outline: as §1
# ELK3 = molecular target: T6, ELK3 (Homo sapiens, UniProt P41970 1-407); settings: protein: recombinant; tags: N-terminal GST; dsDNA, one strand shown
# T6 sequence: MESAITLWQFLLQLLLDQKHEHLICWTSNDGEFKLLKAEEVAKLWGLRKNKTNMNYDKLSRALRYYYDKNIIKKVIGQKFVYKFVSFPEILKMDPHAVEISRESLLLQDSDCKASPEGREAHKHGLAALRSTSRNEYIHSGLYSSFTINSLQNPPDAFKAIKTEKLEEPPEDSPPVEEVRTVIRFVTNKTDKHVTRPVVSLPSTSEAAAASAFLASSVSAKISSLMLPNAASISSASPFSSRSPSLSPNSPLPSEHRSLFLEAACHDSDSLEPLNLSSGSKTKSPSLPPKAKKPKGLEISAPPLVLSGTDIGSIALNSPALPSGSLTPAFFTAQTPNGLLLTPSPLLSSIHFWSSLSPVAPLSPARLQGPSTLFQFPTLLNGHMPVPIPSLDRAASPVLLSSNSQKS
# Outline: as §1
# FEV = molecular target: T7, FEV (Homo sapiens, UniProt Q99581 1-238); settings: protein: recombinant; tags: N-terminal GST; dsDNA, one strand shown
# T7 sequence: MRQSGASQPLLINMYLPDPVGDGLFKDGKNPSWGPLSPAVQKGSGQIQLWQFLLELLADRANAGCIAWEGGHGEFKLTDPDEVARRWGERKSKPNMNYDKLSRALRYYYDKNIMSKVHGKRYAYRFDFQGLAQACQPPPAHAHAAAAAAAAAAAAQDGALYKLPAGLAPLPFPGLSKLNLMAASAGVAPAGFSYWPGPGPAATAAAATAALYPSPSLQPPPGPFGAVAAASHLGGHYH
# Outline: as §1
# ETV5 = ETV5 (Homo sapiens, UniProt P41161 1-510); settings: protein: recombinant; tags: N-terminal GST; dsDNA, one strand shown
# Outline: as §1
# HSF1 = HSF1 (Homo sapiens, UniProt Q00613 1-529); settings: protein: recombinant; tags: N-terminal GST; chain copies: 3; dsDNA, one strand shown
# Outline: as §1
# SPIC = molecular target: T8, SPIC (Homo sapiens, UniProt Q8N5J4 1-248); settings: protein: recombinant; tags: N-terminal GST; dsDNA, one strand shown
# T8 sequence: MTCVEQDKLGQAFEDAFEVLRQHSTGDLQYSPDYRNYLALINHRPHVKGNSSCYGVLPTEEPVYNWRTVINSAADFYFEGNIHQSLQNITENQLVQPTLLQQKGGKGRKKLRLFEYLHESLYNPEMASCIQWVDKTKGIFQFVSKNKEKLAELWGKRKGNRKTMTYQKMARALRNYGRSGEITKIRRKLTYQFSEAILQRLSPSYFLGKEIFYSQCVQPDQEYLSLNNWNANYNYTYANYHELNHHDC
# Outline: as §1
# ELF4 = ELF4 (Homo sapiens, UniProt Q99607 1-663); settings: protein: recombinant; tags: N-terminal GST; dsDNA, one strand shown
# Outline: as §1
# ELK4 = molecular target: T9, ELK4 (Homo sapiens, UniProt P28324-2 1-405); settings: protein: recombinant; tags: N-terminal GST; dsDNA, one strand shown
# T9 sequence: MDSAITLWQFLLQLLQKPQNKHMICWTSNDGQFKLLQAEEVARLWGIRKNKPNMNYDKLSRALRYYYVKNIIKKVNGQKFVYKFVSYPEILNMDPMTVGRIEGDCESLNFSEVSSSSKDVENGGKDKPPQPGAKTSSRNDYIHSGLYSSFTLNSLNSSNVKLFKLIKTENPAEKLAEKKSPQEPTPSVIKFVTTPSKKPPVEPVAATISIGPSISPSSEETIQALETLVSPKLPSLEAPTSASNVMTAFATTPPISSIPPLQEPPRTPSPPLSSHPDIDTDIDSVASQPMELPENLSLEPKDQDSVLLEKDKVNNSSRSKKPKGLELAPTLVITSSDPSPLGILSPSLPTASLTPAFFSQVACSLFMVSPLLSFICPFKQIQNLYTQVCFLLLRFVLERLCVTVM
# Outline: as §1
# ETV2 = molecular target: T10, ETV2 (Homo sapiens, UniProt O00321 1-342); settings: protein: recombinant; tags: N-terminal GST; dsDNA, one strand shown
# T10 sequence: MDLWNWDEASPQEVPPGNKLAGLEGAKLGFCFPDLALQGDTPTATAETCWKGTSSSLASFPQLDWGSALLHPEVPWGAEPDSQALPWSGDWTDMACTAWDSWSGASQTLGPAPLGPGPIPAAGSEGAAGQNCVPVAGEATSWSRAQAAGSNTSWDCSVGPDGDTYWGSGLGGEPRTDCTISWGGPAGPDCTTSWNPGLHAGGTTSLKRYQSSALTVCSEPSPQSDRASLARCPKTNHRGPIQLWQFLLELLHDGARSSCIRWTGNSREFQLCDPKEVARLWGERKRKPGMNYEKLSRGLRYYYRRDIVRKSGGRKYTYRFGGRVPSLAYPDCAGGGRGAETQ
# Outline: as §1
# ELF3 = molecular target: T11, ELF3 (Homo sapiens, UniProt P78545 1-371); settings: protein: recombinant; tags: N-terminal GST; dsDNA, one strand shown
# T11 sequence: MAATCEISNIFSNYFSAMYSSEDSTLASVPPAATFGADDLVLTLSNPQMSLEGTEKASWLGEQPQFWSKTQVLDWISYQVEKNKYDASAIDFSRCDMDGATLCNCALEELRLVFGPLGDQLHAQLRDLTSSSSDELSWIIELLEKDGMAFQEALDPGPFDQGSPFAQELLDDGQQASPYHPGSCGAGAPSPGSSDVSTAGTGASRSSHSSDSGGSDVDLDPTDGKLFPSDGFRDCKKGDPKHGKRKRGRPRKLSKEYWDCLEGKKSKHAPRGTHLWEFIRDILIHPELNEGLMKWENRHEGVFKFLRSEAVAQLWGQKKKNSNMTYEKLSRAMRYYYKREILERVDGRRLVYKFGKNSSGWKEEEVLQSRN
# Outline: as §1
# CRX = CRX (Homo sapiens, UniProt O43186 1-299); settings: protein: recombinant; tags: N-terminal GST; dsDNA, one strand shown
# Outline: as §1
# ETV1 = ETV1 (Homo sapiens, UniProt P50549 1-477); settings: protein: recombinant; tags: N-terminal GST; dsDNA, one strand shown
# Outline: as §1
# CRX, sequence (O43186 whole entry): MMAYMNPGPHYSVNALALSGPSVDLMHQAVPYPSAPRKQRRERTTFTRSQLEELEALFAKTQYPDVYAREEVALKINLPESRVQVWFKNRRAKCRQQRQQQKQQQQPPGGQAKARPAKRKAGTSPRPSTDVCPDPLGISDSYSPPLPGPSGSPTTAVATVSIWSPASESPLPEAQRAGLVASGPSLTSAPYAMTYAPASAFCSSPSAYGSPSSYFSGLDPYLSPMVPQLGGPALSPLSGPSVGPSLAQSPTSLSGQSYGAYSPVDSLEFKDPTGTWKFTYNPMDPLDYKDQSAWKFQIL
# SPIB, sequence (Q01892 whole entry): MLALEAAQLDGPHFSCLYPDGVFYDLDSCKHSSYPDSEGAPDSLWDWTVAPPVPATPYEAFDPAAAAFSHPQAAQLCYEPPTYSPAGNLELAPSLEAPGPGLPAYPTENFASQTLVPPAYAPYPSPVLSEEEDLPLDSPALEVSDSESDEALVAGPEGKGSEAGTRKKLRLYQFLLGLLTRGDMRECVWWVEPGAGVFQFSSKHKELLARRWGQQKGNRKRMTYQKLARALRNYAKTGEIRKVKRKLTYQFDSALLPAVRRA
# ETV1, sequence (P50549 whole entry): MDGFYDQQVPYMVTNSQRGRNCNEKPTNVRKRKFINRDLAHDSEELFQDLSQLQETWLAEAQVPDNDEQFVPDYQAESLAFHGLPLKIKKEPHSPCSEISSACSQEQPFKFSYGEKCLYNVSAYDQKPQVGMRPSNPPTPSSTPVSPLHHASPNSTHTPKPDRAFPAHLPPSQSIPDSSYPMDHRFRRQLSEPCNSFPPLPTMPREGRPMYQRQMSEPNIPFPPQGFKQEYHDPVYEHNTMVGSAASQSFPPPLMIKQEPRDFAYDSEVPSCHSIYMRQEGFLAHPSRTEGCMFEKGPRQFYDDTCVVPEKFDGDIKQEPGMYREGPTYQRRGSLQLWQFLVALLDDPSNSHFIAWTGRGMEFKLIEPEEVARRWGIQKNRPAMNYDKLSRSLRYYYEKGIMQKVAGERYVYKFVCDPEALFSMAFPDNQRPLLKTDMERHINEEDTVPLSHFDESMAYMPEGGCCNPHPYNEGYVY
# ELF1, sequence (P32519 whole entry): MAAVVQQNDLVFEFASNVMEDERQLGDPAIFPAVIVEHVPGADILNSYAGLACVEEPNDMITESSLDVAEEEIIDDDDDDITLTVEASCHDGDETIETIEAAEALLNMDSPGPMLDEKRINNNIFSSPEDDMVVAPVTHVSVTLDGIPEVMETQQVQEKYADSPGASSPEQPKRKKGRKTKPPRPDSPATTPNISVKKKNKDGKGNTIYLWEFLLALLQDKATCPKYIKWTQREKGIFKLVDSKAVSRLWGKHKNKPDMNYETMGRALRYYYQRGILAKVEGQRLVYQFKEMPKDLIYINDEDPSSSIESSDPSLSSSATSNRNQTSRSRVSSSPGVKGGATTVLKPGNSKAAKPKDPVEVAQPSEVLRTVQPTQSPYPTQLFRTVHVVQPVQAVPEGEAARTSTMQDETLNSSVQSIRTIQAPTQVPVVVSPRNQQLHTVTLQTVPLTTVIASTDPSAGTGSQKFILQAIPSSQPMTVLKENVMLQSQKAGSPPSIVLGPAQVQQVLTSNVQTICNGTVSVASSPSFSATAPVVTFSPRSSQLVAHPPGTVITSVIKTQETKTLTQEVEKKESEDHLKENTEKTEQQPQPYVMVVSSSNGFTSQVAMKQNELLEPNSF
# ETV5, sequence (P41161 whole entry): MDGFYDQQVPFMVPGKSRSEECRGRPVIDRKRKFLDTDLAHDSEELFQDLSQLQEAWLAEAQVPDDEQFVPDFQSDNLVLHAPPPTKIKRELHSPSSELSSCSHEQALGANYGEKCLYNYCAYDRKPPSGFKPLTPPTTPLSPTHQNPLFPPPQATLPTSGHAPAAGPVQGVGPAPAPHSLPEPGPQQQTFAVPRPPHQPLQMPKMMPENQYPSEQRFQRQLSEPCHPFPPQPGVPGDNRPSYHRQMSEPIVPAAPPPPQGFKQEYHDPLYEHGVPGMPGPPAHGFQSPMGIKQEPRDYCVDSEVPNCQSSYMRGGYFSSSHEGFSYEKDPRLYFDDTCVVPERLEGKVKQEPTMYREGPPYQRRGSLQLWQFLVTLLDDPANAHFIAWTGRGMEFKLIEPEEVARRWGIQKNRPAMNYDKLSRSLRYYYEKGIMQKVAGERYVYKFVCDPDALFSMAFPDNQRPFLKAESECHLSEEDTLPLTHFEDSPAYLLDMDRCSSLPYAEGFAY
# ELF4, sequence (Q99607 whole entry): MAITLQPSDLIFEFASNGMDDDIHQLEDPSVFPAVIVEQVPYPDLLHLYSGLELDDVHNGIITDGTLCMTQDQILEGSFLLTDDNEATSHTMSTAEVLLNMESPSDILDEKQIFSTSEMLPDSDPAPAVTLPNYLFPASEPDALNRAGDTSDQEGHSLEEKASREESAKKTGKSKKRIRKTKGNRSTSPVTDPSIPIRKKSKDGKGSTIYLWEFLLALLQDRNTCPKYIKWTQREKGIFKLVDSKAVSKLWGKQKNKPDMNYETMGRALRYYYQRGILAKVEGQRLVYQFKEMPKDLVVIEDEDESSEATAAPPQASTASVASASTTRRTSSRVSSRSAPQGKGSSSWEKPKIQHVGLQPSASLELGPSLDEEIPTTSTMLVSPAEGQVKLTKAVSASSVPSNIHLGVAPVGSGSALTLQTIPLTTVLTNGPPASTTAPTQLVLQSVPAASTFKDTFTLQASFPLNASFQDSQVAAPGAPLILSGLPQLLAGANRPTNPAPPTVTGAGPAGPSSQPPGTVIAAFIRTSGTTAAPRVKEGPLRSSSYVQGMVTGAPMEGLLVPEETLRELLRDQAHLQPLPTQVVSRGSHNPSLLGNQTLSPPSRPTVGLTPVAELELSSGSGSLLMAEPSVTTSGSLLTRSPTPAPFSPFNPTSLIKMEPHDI
# HSF1, sequence (Q00613 whole entry): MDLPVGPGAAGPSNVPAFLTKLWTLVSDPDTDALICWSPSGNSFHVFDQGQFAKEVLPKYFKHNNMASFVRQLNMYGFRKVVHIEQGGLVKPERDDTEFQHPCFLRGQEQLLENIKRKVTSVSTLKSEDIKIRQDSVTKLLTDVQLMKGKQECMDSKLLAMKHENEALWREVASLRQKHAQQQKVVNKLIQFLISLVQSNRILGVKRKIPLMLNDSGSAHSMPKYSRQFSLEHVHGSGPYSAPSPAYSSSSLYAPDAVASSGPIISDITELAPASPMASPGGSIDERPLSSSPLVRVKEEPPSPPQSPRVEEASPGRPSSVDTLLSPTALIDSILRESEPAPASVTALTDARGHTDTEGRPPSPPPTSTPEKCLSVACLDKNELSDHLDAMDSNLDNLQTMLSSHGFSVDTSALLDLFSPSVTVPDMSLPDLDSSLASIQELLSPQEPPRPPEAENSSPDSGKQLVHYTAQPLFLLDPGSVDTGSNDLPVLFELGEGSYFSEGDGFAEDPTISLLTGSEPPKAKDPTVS
sequence,measurement,setting,value
CTGTTT,binding signal,FLI1,"1.48 fold enrichment (6-mer frequency, TF over GST control)"
same,binding signal,ELK1,"1.36 fold enrichment (6-mer frequency, TF over GST control)"
same,binding signal,GABPA,"1.41 fold enrichment (6-mer frequency, TF over GST control)"
same,binding signal,ERG,"1.4 fold enrichment (6-mer frequency, TF over GST control)"
same,binding signal,ELF1,"1.4 fold enrichment (6-mer frequency, TF over GST control)"
same,binding signal,EHF,"1.34 fold enrichment (6-mer frequency, TF over GST control)"
same,binding signal,SPI1,"1.6 fold enrichment (6-mer frequency, TF over GST control)"
same,binding signal,SPIB,"1.43 fold enrichment (6-mer frequency, TF over GST control)"
same,binding signal,ELK3,"1.34 fold enrichment (6-mer frequency, TF over GST control)"
same,binding signal,FEV,"1.41 fold enrichment (6-mer frequency, TF over GST control)"
same,binding signal,ETV5,"1.42 fold enrichment (6-mer frequency, TF over GST control)"
same,binding signal,HSF1,"1.13 fold enrichment (6-mer frequency, TF over GST control)"
same,binding signal,SPIC,"1.31 fold enrichment (6-mer frequency, TF over GST control)"
same,binding signal,ELF4,"1.38 fold enrichment (6-mer frequency, TF over GST control)"
same,binding signal,ELK4,"1.29 fold enrichment (6-mer frequency, TF over GST control)"
same,binding signal,ETV2,"1.4 fold enrichment (6-mer frequency, TF over GST control)"
same,binding signal,ELF3,"1.14 fold enrichment (6-mer frequency, TF over GST control)"
same,binding signal,CRX,"1.08 fold enrichment (6-mer frequency, TF over GST control)"
same,binding signal,ETV1,"1.5 fold enrichment (6-mer frequency, TF over GST control)"
